Results on eleven compounds are retold here after PubChem BioAssay (Tox21).

The nature of assay [1]: qHTS assay to identify small molecule agonists of the NFkB signaling pathway (AID 1159509; active = well fitted curve in the direction sought with a large enough effect in the signal ratio in the repeat runs, not every such curve was filed as active; the % refers to the signal ratio; also: series mostly up to about 61 µM). The method in brief:
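ME-180 NFkB-bla, 2,000 cells/well, overnight plating; cpd pinned in DMSO, 5 h 37 C; B/G FRET substrate 1.5 h RT; ex 405, em 460/530 nm.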
Background: In qHTS, concentration-response curves come from the screen itself.

Assay [2] can be described thus: qHTS assay to identify small molecule antagonists of the retinoid-related orphan receptor gamma (ROR-gamma) signaling pathway - cell viability counter screen (AID 1159520). Also: nearly all actives have a fitted effect of over 50% in size. Also: potency is read from the fitted curve at half-maximal effect. The method, boiled down: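 Tet-on ROR gamma CHO cells were given compounds for 2 hr, then doxycycline hyclate at 1 uM final, and incubated 16 hr at 37 C. Viability was measured as ATP content by CellTiter-Glo luminescence.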

Assay [3] deals with Nuclear receptor ROR-gamma (Homo sapiens) (UniProt P51449). The assay can be described thus: qHTS assay to identify small molecule antagonists of the retinoid-related orphan receptor gamma (ROR-gamma) signaling pathway (AID 1159521; also: nearly all actives have a fitted effect of over 50% in size; also: potency is read from the fitted curve at half-maximal effect). The method, boiled down:
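RORγ antagonism is scored from reduced reporter luminescence in Tet-on CHO cells. Induction used 1 uM final doxycycline hyclate for 16 h at 37 C, following a 2 h compound exposure.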

The nature of assay [4]: qHTS assay to identify small molecule agonists of the AP-1 signaling pathway - cell viability counter screen (AID 1159525; calls by dose curve; also: nearly all actives have a fitted effect of over 55% in size). The method, boiled down: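 AP-1-bla ME-180 cells in Opti-MEM with 0.5% dialyzed FBS, compound exposure 5 h at 37 C in 15-point titration. Viability read in the same wells as ATP content by CellTiter-Glo luminescence, normalised to tetra-n-octylammonium bromide and DMSO controls.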

In assay [5] the target is Retinoic acid receptor RXR-alpha (Homo sapiens) (UniProt P19793). The assay can be described thus: qHTS assay to identify small molecule agonists of the RXR signaling pathway (AID 1159527; calls by dose curve; also: nearly all actives have a fitted effect of over 35% in size; also: potency is read from the fitted curve at half-maximal effect). The method in brief:
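qHTS of the Tox21 10K library in GeneBLAzer RXR-alpha HEK 293T cells carrying a beta-lactamase reporter […]; 16 hr treatment, 9-cis retinoic acid as agonist control, FRET read-out.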

Assay [6] can be described thus: qHTS assay to identify small molecule agonists of the RXR signaling pathway - cell viability counter screen (AID 1159529). Also: nearly all actives have a fitted effect of over 50% in size. Also: potency is read from the fitted curve at half-maximal effect. The method in brief: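 Cell viability is measured by CellTiter-Glo luminescence, 30 min at room temperature, in wells already read for beta-lactamase. Engineered HEK 293T cells (RXR-alpha-UAS-bla) are dosed 16 hr at 37 C. Tetraoctyl ammonium bromide serves as positive control.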

Assay [7] is described as follows: qHTS assay to identify small molecule antagonists of the retinoid acid receptor (RAR) signaling pathway - cell viability counter screen (AID 1159551). Also: nearly all actives have a fitted effect of over 35% in size. Also: potency is read from the fitted curve at half-maximal effect. The method, boiled down: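 Seed C3RL4 cells; next day add compound, then retinol to 1 uM final; incubate 6 h at 37 C; add CellTiter-Glo; read luminescence after 30 min at RT.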
Assay [8] is described as follows: qHTS assay to identify small molecule antagonists of the retinoic acid receptor (RAR) signaling pathway (AID 1159552; also: nearly all actives have a fitted effect of over 50% in size; also: potency is read from the fitted curve at half-maximal effect). The method in brief: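 Quantitative HTS in C3RL4 RARE-luciferase reporter cells. Compounds were added with 1 uM (final) retinol; luminescence was read after 6 hr.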
Assay [9] relates to estrogen-related receptor alpha (ERRalpha) with PGC-1alpha coactivator, human. The assay can be described thus: qHTS assay to identify small molecule antagonists of the estrogen related receptor signaling pathway with the pleiotropic PPARgamma coactivator (PGC) (AID 1224821; calls by dose curve). The method in brief:
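Luminescent read-out (One-Glo, 30 min at room temperature) following 18 h treatment of PGC/ERR cells at 37 C with compounds delivered in DMSO. Cells had settled 6 h at 37 C/5% CO2 before dosing.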

Assay [10] in a line: qHTS assay to identify small molecule antagonists of the estrogen related receptor signaling pathway with the pleiotropic PPARgamma coactivator (PGC) cell viability counter screen (AID 1224822;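 also: series mostly up to about 46 µM; viability read after 17.5 h compound exposure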). The method, boiled down:
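Compounds in DMSO, with positive and negative controls, were applied to PGC/ERR cells (2,000/well) and left 17.5 h at 37 C before CellTiter-Fluor detection.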

Assay [11] in a line: qHTS assay to identify small molecule agonists of the estrogen related receptor signaling pathway with the pleiotropic PPARgamma coactivator (PGC) (AID 1224823). The method, boiled down: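 Steps: plate PGC/ERR cells at 2,000 cells/well; incubate 6 h, 37 C/5% CO2; pin-transfer compounds (DMSO); incubate 18 h, 37 C; add One-Glo; 30 min RT; read luminescence.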
The nature of assay [12]: qHTS assay to identify small molecule agonists of the vitamin D receptor (VDR) signaling pathway - cell viability counter screen (AID 743224). Also: nearly all actives have a fitted effect of over 50% in size. Also: potency is read from the fitted curve at half-maximal effect. The method, boiled down:
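Here cell health was gauged by luminescent ATP detection (CellTiter-Glo, 30 min RT) in VDR-bla cells that had been incubated with test compounds for 16 h at 37C and 5% CO2.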

Assay [13] can be described thus: qHTS assay to identify small molecule antagonists of the vitamin D receptor (VDR) signaling pathway - cell viability counter screen (AID 743225). Also: nearly all actives have a fitted effect of over 50% in size. Also: potency is read from the fitted curve at half-maximal effect. The method in brief: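 Cells (VDR-UAS-bla HEK 293T) are plated, rested 4 h at 37C, dosed with compound and 3 nM final 1-alpha,25-dihydroxy vitamin D3, and incubated 16 h. Viability is taken from CellTiter-Glo luminescence in the reporter wells.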

Assay [14] in a line: qHTS assay to identify small molecule agonists of the endoplasmic reticulum stress response signaling pathway - cell viability counter screen (AID 1159517; calls by dose curve). The method in brief:
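ESRE-bla HeLa cells, 1,500 per well, seeded overnight then treated with compounds for 5 hr at 37 C. After the beta-lactamase read, viability in the same wells is measured by CellTiter-Glo luminescence after 30 min at room temperature.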

Assay [15] is described as follows: qHTS assay to identify small molecule agonists of the NFkB signaling pathway - cell viability counter screen (AID 1159515; calls by dose curve; also: series mostly up to about 61 µM; nearly all actives have a fitted effect of over 55% in size). The method in brief:
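5 hr compound treatment of NFkB-bla ME-180 cells (2,000/well, seeded overnight beforehand), followed by reporter substrate for 1.5 hr. CellTiter-Glo added afterward; luminescence after 30 min RT.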

Assay [16] is described as follows: qHTS assay to identify small molecule agonists of the endoplasmic reticulum stress response signaling pathway (AID 1159516; active = well fitted activation curve with a large enough effect in the signal ratio in the repeat runs, not every such curve was filed as active; the % refers to the signal ratio). The method, boiled down:
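Reporter HeLa cells (ESRE-beta-lactamase) underwent 5 hr compound incubation at 37 C and 5% CO2 in quantitative HTS format. Detection followed 2 hr of FRET substrate loading at room temperature.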

Assay [17] in a line: qHTS assay to identify small molecule agonists of the AP-1 signaling pathway (AID 1159526; calls by dose curve).
Assay [18] is described as follows: qHTS assay to identify small molecule agonists of the retinoic acid receptor (RAR) signaling pathway (AID 1159553). Also: potency is read from the fitted curve at half-maximal effect. The method in brief: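 Activation of retinol signaling was monitored via a RARE luciferase reporter in C3RL4 cells. After 6 hr compound treatment at 37 C, detection reagent was added for 30 min at room temperature before luminescence reading.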

Each structure is given as a SMILES string. Results filed as inconclusive are left out. Activity calls are given as the source filed them. Unless noted, calls follow the shape of the dose curve; as a rule, active = well fitted curve in the direction sought with a large enough effect in the repeat runs; inconclusive = weak or mixed curves; inactive = no such curve, though single readings can be large; an effect the other way counts as inactive or inconclusive.

Chain of Retinoic acid receptor RXR-alpha (Homo sapiens) (P19793 whole entry, looked up): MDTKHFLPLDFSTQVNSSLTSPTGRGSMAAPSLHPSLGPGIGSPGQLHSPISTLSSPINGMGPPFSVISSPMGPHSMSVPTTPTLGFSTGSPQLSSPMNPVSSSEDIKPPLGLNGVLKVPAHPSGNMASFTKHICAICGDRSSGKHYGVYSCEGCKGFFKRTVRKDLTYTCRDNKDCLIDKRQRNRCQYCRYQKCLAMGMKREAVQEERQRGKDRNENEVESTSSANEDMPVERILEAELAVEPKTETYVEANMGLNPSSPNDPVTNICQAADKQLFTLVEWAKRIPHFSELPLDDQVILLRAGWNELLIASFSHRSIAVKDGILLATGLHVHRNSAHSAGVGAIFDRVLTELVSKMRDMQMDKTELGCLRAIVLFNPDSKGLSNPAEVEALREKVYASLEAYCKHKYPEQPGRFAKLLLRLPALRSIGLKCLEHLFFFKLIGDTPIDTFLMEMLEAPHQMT

With `Nc1ccc(O)c([N+](=O)[O-])c1`, the call in assay [1], in assay [9] and in [11] was inactive. The Potency result in assay [2], in assay [4], in assay [6], in [7], in assay [8] and in [10] was “inactive” in each case. Further, the Potency in assay [3] is 8.63 µM (active); in assay [5] it was 7.76 µM (active).
`COc1ccc(OC(F)(F)F)cc1CN[C@H]1CCCN[C@H]1c1ccccc1`: the Potency in assay [12] was 54.9 µM (active); in assay [13], 49 µM (active). The result in assay [1] was inactive. Besides, the Potency entry in [14], in assay [2] and in assay [7] was “inactive” each time.
As for `CC(=O)C(=O)O`, the Potency entry in assay [12], in [13], in assay [15], in [16], in [14] and in [2] was “inactive” each time. The Potency result in [3], in assay [4], in assay [17], in assay [5], in [6] and in assay [7] was “inactive” each time. The Potency result in assay [8] and in [18] was “inactive” in each case.
For the compound `COc1cccc(O)c1O`, the Potency is 57.1 µM (active) in assay [12], 63.5 µM (active) in assay [3] and 56.6 µM (active) in assay [8]. Besides, the Potency entry in assay [13], in assay [14], in [4], in assay [5], in assay [6] and in assay [7] was “inactive” throughout. Moreover, the compound was called inactive in [1].
Turning to `CN(N=O)C(=O)N[C@@H]1[C@@H](O)[C@H](O)[C@@H](CO)O[C@@H]1O`, the Potency entry in assay [12], in assay [13], in assay [15], in assay [16], in assay [14] and in assay [2] was “inactive” each time. Moreover, the Potency result in assay [3], in assay [4], in assay [17], in assay [5], in [6] and in assay [7] was “inactive” in each case. In addition, the Potency result in assay [8] and in assay [18] was “inactive” in each case.
On to `NC(=O)n1c(O)c(C(=O)c2cccs2)c2cc(Cl)ccc21`, for which the Potency result in assay [13], in [14], in assay [4], in [17], in assay [7] and in assay [8] was “inactive” in each case. For the same compound, the Potency result in assay [18] was “inactive”. Moreover, in [1], the call was inactive. Also, the Potency in [3] was 6.68 µM (active).
As for `CCCC[P+](CCCC)(CCCC)CCCC`, the Potency entry in assay [12], in assay [13], in assay [15], in assay [16], in [14] and in assay [2] was “inactive” throughout. The Potency entry in [3], in assay [4], in assay [17], in assay [5], in assay [6] and in assay [7] was “inactive” throughout. For the same compound, in assay [18], the Potency entry was “inactive”.
For the compound `O=CC(=O)c1ccccc1`, the Potency entry in assay [12], in assay [13], in [2], in [4], in [6] and in assay [8] was “inactive” in each case. Besides, the Potency result in [18] was “inactive”. In addition, the call in assay [1] was inactive.
Take `O=C(Nc1ncc([N+](=O)[O-])s1)c1cccs1`: in assay [1], the call was inactive. Also, the Potency in [2] is 13.3 µM (active); in assay [6] it was 6.01 µM (active); in [7], 23.7 µM (active); in assay [18], 1.06 µM (active). Further, the Potency result in assay [3] and in assay [8] was “inactive” each time.
Consider `Nc1c(N=Nc2ccc(-c3ccc(N=Nc4cc(S(=O)(=O)O)c5ccccc5c4N)cc3)cc2)cc(S(=O)(=O)O)c2ccccc12`, for which the Potency result in assay [12], in assay [13], in assay [4], in [5], in assay [6] and in assay [8] was “inactive” throughout. Further, in assay [18], the Potency result is “inactive”. For the same compound, the compound was classed as inactive in [1]. The Potency in [7] is 17.2 µM (active).
Consider `NC(CO)(CO)CO`, for which the Potency entry in assay [12], in [13], in assay [15], in assay [16], in assay [14] and in assay [2] was “inactive” each time. Further, the Potency result in assay [3], in assay [4], in [17], in [5], in assay [6] and in assay [7] was “inactive” throughout. The Potency result in assay [8] and in assay [18] was “inactive” in each case.
